# Results from PubChem BioAssay AID540256 (National Center for Advancing Translational Sciences (NCATS), 2011).
# Among all 300,000 compounds or so, about 3,700 (1.2%) were called active. Inconclusive results (about 20%) are left out. The sample holds actives, similar compounds and a random draw of the others, so the mix is not that of the screen. Values without a mark were called inactive. The call rests on the fitted dose curve; tested in HEK293 cells.
# Experiment: qHTS for Inhibitors of binding or entry into cells for Lassa Virus; further: nearly all actives have a fitted effect of over 50% in size
# Conditions: Lassa virus pseudotype entry inhibition, cell reporter; series mostly up to 37.9 µM; activity change, negative = inhibition: at the top concentration
# On the % scale 0 is the no-effect control and ±100 the full control effect; potency means the concentration at half of the fitted maximal effect.
Compound,"activity change, negative = inhibition",Potency
CN(C)c1ccc(NC(=S)N(CCc2ccccc2)C2CC(=O)N(c3c(Cl)cccc3Cl)C2=O)cc1 (stereo not drawn),–,3.55 µM (active)
O=C(c1ccc(F)c(S(=O)(=O)N2CCOCC2)c1)N(CCc1ccccc1)Cc1ccccc1,-2.24%,–
CCn1nnc2cc(C(=O)Nc3ccc(C(=O)OC(C)C)cc3)ccc21,2.93%,–
CN(C)S(=O)(=O)c1cccc(NC(=O)COC(=O)C2(c3ccccc3F)CCCC2)c1,–,4.11 µM (active)
O=C(CSc1nc2[nH]c(=O)[nH]c(=O)c2s1)Nc1cccc(F)c1,9.68%,–
O=C(c1cc(C(=O)N2CCN(c3ccc(F)cc3)CC2)cc([N+](=O)[O-])c1)N1CCN(c2ccc(F)cc2)CC1,-26.7%,–
CCOc1ccc(/C=C(/C#N)c2nnc(N3CCOCC3)n2-c2ccccc2)cc1OC,0.0997% [at 46.1 µM],–
CCC(=O)OCCNc1nc(-c2ccccc2)nc2ccccc12,-0.495% [at 46.1 µM],–
Cc1cccc(N2CCN(C(=O)c3cc4c(=O)[nH]c5ccccc5c4n3C)CC2)c1C,3.45%,–
O=C1CCc2cc(S(=O)(=O)Nc3ccc(C(F)(F)F)cc3)cc3c2N1CC3,0.263%,–
Cc1oc(-c2ccccc2)nc1Cn1c(SCc2cccc(C(F)(F)F)c2)nc2cccnc21,-28.6% [at 46.1 µM],–
Cc1cccc(NC(=O)c2cccc(S(=O)(=O)N3CCCC3)c2)n1,12.1%,–
COc1ccc(-c2cc(C(=O)n3cnc4ccccc43)c3ccccc3n2)cc1,-15.2%,–
O=C(Nc1ccc2nccnc2c1)c1ccco1,24.7%,–
COc1ccc(CNC(=O)/C(C#N)=C/c2cccc(OC)c2OC)cc1,–,3.55 µM (active)
Cc1sc2ncnc(N3CCC(C(=O)NNC(=O)c4ccc(F)cc4)CC3)c2c1C,-25.3%,–
O=C1/C(=C\c2ccc([N+](=O)[O-])cc2)CS(=O)(=O)C/C1=C/c1ccc([N+](=O)[O-])cc1,–,3.55 µM (active)
C/C(=N\NC(=O)c1cc(-c2ccc(O)cc2)nc2ccccc12)c1cccnc1,22.7%,–
COc1ccccc1C(=O)Nc1ccccc1C(=O)Nc1ccccc1,7.61%,–
O=C(NCC(c1ccco1)S(=O)(=O)c1cccs1)c1ccc(F)cc1 (stereo not drawn),-21.9% [at 46.1 µM],–
COc1ccc(-c2nc3sc(CCNC(=O)C(C)(C)C)c(C)n3n2)cc1,1.48% [at 46.1 µM],–
Cc1ccccc1NC(=S)N(CCCN1CCOCC1)Cc1cccs1,-10.1%,–
CCc1ccc(C(CNc2nc(C(F)(F)F)nc3ccccc23)N(C)C)cc1 (stereo not drawn),–,10 µM (active)
Cc1cc(C)cc(NC(=S)NCc2ccc(F)cc2)c1,11.6%,–
Cc1cc([N+](=O)[O-])ccc1NS(=O)(=O)c1ccccc1,13.3% [at 46.1 µM],–
COc1ccc(NS(=O)(=O)c2ccc(C)c(C(=O)NCC(c3cccs3)N3CCOCC3)c2)cc1 (stereo not drawn),6.31%,–
COc1ccc(/C=C2/SC(=O)N(CCCCCC(=O)Nc3ccccc3C(=O)O)C2=S)cc1,–,11.2 µM (active)
CN(Cc1cnccn1)C(=O)c1cc(COc2cccc(C(F)(F)F)c2)on1,-6.31% [at 46.1 µM],–
